Pf growth 48h: Primary qHTS for delayed death inhibitors of the malarial parasite plastid, 48 hour incubation. P. falciparum luciferase growth in erythrocytes, 48 h. Potency, µM (top dose mostly 28.7 µM), without a hit: at the top dose activity change, negative = inhibition, usual class: inhibitors. 310,000 compounds, 5.9% hits. AID 504832, 2011; active = well fitted inhibition curve with a large enough effect; inconclusive = small, poorly fitted or top-dose-only effect, or another doubt; inactive = no such curve, though single readings can be large or run the other way; note: potency is the fitted concentration of half-maximal effect; % is set by controls: 0 for no effect and ±100 for the full control effect
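Luminescence readout; reporter = integrated firefly luciferase in P. falciparum. RBC culture at 2% hematocrit, 0.1% parasitemia final, 37 C/5% CO2; decreased signal taken as growth inhibition.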
Cycloheximide cs: Cycloheximide Counterscreen for Small Molecule Inhibitors of Shiga Toxin. cell reporter, cycloheximide protein synthesis inhibition counterscreen. max response, %. 300,000 compounds, 12% hits. AID 2314, 2010; in the data active = max response mostly above about 13%, no sharp cut-off; inactive = mostly below about 14%; note: read at 38.3 µM for the half of the compounds with a filed dose; 0% is about no effect
Pf growth 96h: Primary qHTS for delayed death inhibitors of the malarial parasite plastid, 96 hour incubation; AID 504834, 2011; Potency, µM (doses to about 28.7 µM), for inactives: at the top dose activity change, negative = inhibition, most hits filed as inhibitors; 320,000 compounds, 6.9% hits; P. falciparum luciferase reporter growth, 96 h; active = well fitted inhibition curve with a large enough effect; inconclusive = small, poorly fitted or top-dose-only effect, or another doubt; inactive = no such curve, though single readings can be large or run the other way; note: potency is the fitted concentration of half-maximal effect; % is set by controls: 0 for no effect and ±100 for the full control effect
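Delayed-death screen, second-generation endpoint: infected erythrocytes, 2% hematocrit, 0.05% parasitemia final; 96 hours at 37 C, 5% CO2; luciferase detection reagent; luminescence decrease equals reduced growth.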
Shiga toxin inh: A qHTS for Small Molecule Inhibitors of Shiga Toxin. inhibition, % at 38.7 µM. Vero cells, Shiga toxin protein synthesis inhibition reporter. 290,000 compounds, 9.2% hits; in the data active = inhibition mostly above about 28%, no sharp cut-off; inactive = mostly below about 43%; note: 0% is about no effect
NS1 function inh: qHTS Assay for Inhibitors of Influenza NS1 Protein Function | Potency, µM (top dose mostly 46.1 µM), without a hit: at the top dose activity, positive = more growth | 270,000 compounds, 0.4% hits; note: potency is the fitted concentration of half-maximal effect; actives are rising curves; nearly all actives have a fitted effect of over 50% in size
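A cell-based growth assay was used: compounds that relieve NS1-induced slow growth of budding yeast raise OD600. Assay medium was yeast nitrogen base with ammonium sulphate and -URA supplement, pH 6.0, with 2% galactose.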
SARS PLpro yeast: qHTS of Yeast-based Assay for SARS-CoV PLP; S. cerevisiae expressing SARS-CoV PLpro, growth rescue; Potency, µM (doses to about 32.9 µM), for inactives: at the top dose activity, positive = growth rescue, usual class: activators; 330,000 compounds, 0.19% hits; AID 485353, 2010; note: potency is the fitted concentration of half-maximal effect; 0% is about no effect; nearly all actives have a fitted effect of over 55% in size
Numbers without * were called inactive; ? = inconclusive; . = not tested or not shown. Shown are actives, neighbours in structure and some others; about 21% of the full set was active somewhere. Unless noted, calls come from the whole dose curve.

SMILES | Pf growth 48h | Cycloheximide cs | Pf growth 96h | Shiga toxin inh | NS1 function inh | SARS PLpro yeast
COC(=O)c1ccc(N2CCN(C)CC2)c(NC(=O)COc2cccc(C)c2)c1 | ? | 2 | 249% | 23 | -9% | 2%
Cn1cc([N+](=O)[O-])c(C(=O)N/N=C\c2c[nH]c3ccccc23)n1 | 15% | 9 | 7% | -3 | 2% | 0%
COc1cc(NC(=O)c2ccc3c(c2)OCCO3)ccc1NC(=O)c1ccco1 | 60% | 19* | 2.3µM* | 39* | 4% | 1%
CCCCN(Cc1ccco1)S(=O)(=O)c1csc(C(N)=O)c1 | 16% | 0 | 9.3µM* | -4 | -4% | -9%
Cc1ccsc1C(=O)Nc1nc2ccccc2[nH]1 | 152% | 28* | -99% | 75* | -33% | -4%
COC(=O)c1[nH]c2ccc(Br)cc2c1NC(=O)C(C)N1CCN(C2CCCCC2)CC1 (configuration not stated) | ? | -6 | 2.1µM* | 13 | -14% | 8%
CSCCC(=O)N1CCC(n2nccc2NC(=O)c2ccc3c(c2)OCO3)CC1 | 25% | 54* | 40% | 65* | -7% | -8%
Cc1ccc(-c2nn(-c3ccccc3)c3[nH]c(=O)c(CNCc4ccccc4)cc23)cc1 | 1µM* | -1 | -18% | -3 | 3% | -10%
Cc1cc(C(=O)C(C)OC(=O)c2ccc(NC(=O)CC#N)cc2)c(C)n1-c1ccc(OC(F)F)cc1 (configuration not stated) | 5.9µM* | . | ? | . | . | -5%
COc1ccc(NC(=O)c2cc3ccccc3o2)cc1 | 102% | 39* | ? | 94* | -139% | -9%
Nn1c(SCC(=O)Nc2ccccc2C(F)(F)F)nncc1=O | 10% | 2 | 6% | -8 | 3% | 19%
COC(=O)C1=C(C(=O)OC)[C@@H]2N(C)c3ccc(OC)cc3[C@@]23C[C@@H](C(=O)OC)N=C3N1 | 58% | -5 | 25% | -1 | -10% | -3%
CC(C)(C)C1CCc2sc(C(=O)NNC(=O)CCl)cc2C1 (configuration not stated) | ? | 59* | ? | 109* | . | ?
CC(=O)Nc1ccc(SCCN2CCN(CC(C)C)CCC2=O)cc1 | . | -5 | . | -5 | . | .
O=C(Cc1c(F)cccc1Cl)N1CCN(S(=O)(=O)c2cccs2)CC1 | 8% | . | 1% | . | . | -2%
COc1ccc(C(=O)N2CCN(c3ccc([N+](=O)[O-])c(NCCc4ccc(OC)c(OC)c4)c3)CC2)cc1 | 10µM* | -3 | 4.7µM* | -1 | 5% | 4%
CN1CCN(C(=O)C2CCCN(S(=O)(=O)c3ccc(Cl)cc3)C2)CC1 (configuration not stated) | 0% | -1 | -7% | 23 | 6% | 9%
CCOc1ccc(/C=C2\SC(=S)N(CC(=O)NCCCN3CCOCC3)C2=O)cc1 | 29% | 22* | 2% | 47* | 9% | -1%
CC(C)(C)OC(=O)NCCCCCNC(=O)c1[nH]cnc1C(=O)Nc1cccc(Cl)c1 | ? | . | ? | . | . | 0%
Cc1ccc(S(=O)(=O)N2CC3CCC2C3)cc1 (configuration not stated) | 48% | -1 | -11% | 13 | -7% | 0%
O=C(COc1ccc2ccccc2c1)NC1CC1 | . | 43* | 121% | 70* | -91% | 4%
COc1nc(Nc2ccc3c(c2)OCO3)nc(OC)n1 | . | 17 | -12% | 51* | -37% | -25%
O=c1c2cc3c(cc2[nH]c(=S)n1C1CCN(Cc2ccccc2)CC1)OCO3 | 27% | 3 | ? | -11 | . | 1%
CCCCC(=O)N/N=C/c1c(O)n(C2CC2)c(=S)[nH]c1=O | 28% | -3 | 14% | 7 | 7% | 3%
C/C(=N\O)c1ccc2c3ccccc3n(C)c2c1 | 101% | 46* | -24% | 105* | -63% | -10%
COc1cc(OC)cc(C(=O)Nc2ccc(N3CCOCC3)cc2N2CCOCC2)c1 | ? | . | 13µM* | . | . | 11%
CSCCC(NC(=O)c1cc(C)oc1C)C(=O)O (configuration not stated) | 2% | -2 | . | -20 | 4% | 6%
COc1ccccc1C1CC(c2cccs2)=Nc2ccccc2S1 (configuration not stated) | . | 70* | 10µM* | 97* | -15% | -4%

Compound activity from PubChem.
